Results: PubChem BioAssay AID1986 (Sanford-Burnham Center for Chemical Genomics, 2009)
Among all 290,000 compounds or so, about 890 (0.31%) were called active. Cut-off read from the data, not from the text of the source: active = inhibition mostly above about 52% (no sharp cut-off); inactive = mostly below about 76%. Many of the other results were omitted from the sample, so actives are more common in it than they were.

Assay: inhibitors of HIV fusion peptide binding, primary screen, biochemical, uHTS, fluorescence dequenching (AID 1986)
Conditions: cell-free peptide binding, 30 min, stronger effect = higher value

COc1ccc(-c2nn(-c3ccccc3)cc2/C=C2/SC(=S)N(CCC(=O)O)C2=O)cc1
inhibition (at 20 µM): -0.4% (inactive)

CCN(CC)c1ccc2c(C)c(Cl)c(=O)oc2c1
inhibition (at 20 µM): 4.7% (inactive)

N#C/C(=C\c1ccc(-c2ccc([N+](=O)[O-])cc2)o1)C(=O)Nc1nc(-c2cccs2)cs1
inhibition (at 20 µM): -1.7% (inactive)

COc1cc(/C=C(/C#N)c2nc3ccccc3[nH]2)ccc1OC(=O)c1ccco1
inhibition (at 20 µM): 0.5% (inactive)

N#C/C(=C\c1ccc(-c2ccc(S(=O)(=O)N3CCOCC3)cc2)o1)C(=O)NC1CC1
inhibition (at 20 µM): 5.1% (inactive)

COc1cc(N2CCCC2)c(OC)cc1C=O
inhibition (at 20 µM): -2.7% (inactive)

COc1cccc(-c2c(C(=O)N/N=C/c3cccnc3)nnn2-c2nonc2N)c1
inhibition (at 20 µM): -0.9% (inactive)

Cc1ccc(NC(=S)N(Cc2ccc(Br)cc2)Cc2ccc(C(=O)O)cc2)cc1C
inhibition (at 20 µM): 36.8% (inactive)

COc1cccc(/C=N/NC(=O)c2[nH]c(C)c(C(=O)N/N=C/c3cccc(OC)c3O)c2C)c1O
inhibition (at 20 µM): 4.6% (inactive)

N#C/C(=N\Nc1ccc(S(=O)(=O)N2CCCCCC2)cc1)C(N)=S
inhibition (at 20 µM): 9.5% (inactive)

O=C(N/N=C/c1cccc([N+](=O)[O-])c1)c1ccc2nc[nH]c2c1
inhibition (at 20 µM): -2.3% (inactive)

N#CC1=C(N)n2c(s/c(=C\c3cccs3)c2=O)=C(C#N)C1c1cccs1 (stereo unspecified)
inhibition (at 20 µM): 74.8% (active)

Cc1c(N=C2N=C(NC(=O)c3cccs3)c3ccccc32)c(=O)n(-c2ccccc2)n1C
inhibition (at 20 µM): 75.3% (active)

COc1cc2c(cc1NC(=O)CSc1nnc(Cc3cccs3)n1C)oc1ccccc12
inhibition (at 20 µM): -3.3% (inactive)

COc1cc(/C=C2\C(=N)N3N=C(S(=O)(=O)CC(C)C)SC3=NC2=O)ccc1OC(=O)c1ccco1
inhibition (at 20 µM): 70.2% (active)

O=c1/c(=C\c2cccn2-c2ccccc2)sc2nc3ccccc3n12
inhibition (at 20 µM): 3.1% (inactive)

N#C/C(=C/c1ccc(-c2ccc(S(N)(=O)=O)cc2)o1)c1nc2ccccc2s1
inhibition (at 20 µM): 149% (inactive)

N=C1/C(=C/c2coc3ccccc3c2=O)C(=O)N=C2SC(c3ccco3)=NN12
inhibition (at 20 µM): 114% (active)

O=C1C=C(N2CCCCCC2)C2(CCCCC2)O1
inhibition (at 20 µM): 0.8% (inactive)

COc1cc(/C=C2\S/C(=N/S(=O)(=O)c3ccccc3)NC2=O)c([N+](=O)[O-])cc1OC
inhibition (at 20 µM): 59.3% (inactive) | inhibition (measured here: repeat confirmation average inhibition, at 18.6 µM): 33.8%

COc1ccc(NC(=O)/C(C#N)=C/C=C/c2ccco2)cc1
inhibition (at 20 µM): 80.7% (active)

COc1ccccc1/C=C/C=N/n1c(-c2ccncc2)n[nH]c1=S
inhibition (at 20 µM): 1.2% (inactive)

O=c1c2cccc3c(N4CCOCC4)ccc(c32)c2nc3ccccc3n12
inhibition (at 20 µM): 113% (active)

COc1ccc(CCC(=O)Nc2ccccc2C(F)(F)F)cc1
inhibition (at 20 µM): 0% (inactive)

Cc1ccc(C(C(=O)NC2CCCCC2)N(Cc2ccco2)C(=O)Cn2cnc3ccccc32)cc1 (stereo unspecified)
inhibition (at 20 µM): -1.8% (inactive)
